# Data: PubChem BioAssay (NCI)
# Several values for one entry are separate records, joined by “and”; a condition that tells them apart may be missing. Identical values can stand only once. About 83,000 compounds went through this panel and 20% of them were active in at least one assay; those are over-represented in the sample as a whole.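 48-hour exposure, single concentration, 96-well plates; percent growth endpoint where 0 means no net growth. Active: below 10.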 A number with no mark means an inactive call. Activity calls are given as the source filed them.
# System: COLO 205 colon
# Assay: NCI-60 one-dose screen, 48 h (100 = growth as untreated, 0 = no growth, -100 = all killed)
# Conditions: 10 µM unless noted
row,Structure (SMILES),growth
1,Cc1cc(O)c(C(C)C)cc1N,130% and 126%
2,O=C(c1ccc(Cl)cc1)C(NCCO)c1ccc(Cl)cc1 (stereo not drawn),112% and 122%
3,O=C(O)CN(CCN(CC(=O)O)CC(=O)O)CCN(CC(=O)O)CC(=O)O,23% and 91.5% and 104%
4,O=S1(=O)CC(Br)C(Br)C1 (stereo not drawn),41.1% and 58.3%
5,Cc1ccc(S(=O)(=O)Nc2ccc3cc([N+](=O)[O-])ccc3c2[N+](=O)[O-])cc1,106% and 96.6%
6,CCc1c(CC(=O)O)c2cc(C)ccc2n1Cc1ccc(Cl)cc1,123%
7,CC#C[C@]1(O)CC[C@H]2[C@@H]3CCC4=CC(=O)CCC4=C3[C@@H](c3ccc4c(c3)OCO4)C[C@@]21C,101%
8,COc1cc(/C=N/Nc2nc3c([nH]2)c(=O)n(C)c(=O)n3C)ccc1O,119% and 126%
9,O=C1C2=C(C(=O)c3ccccc31)C(O)(S(=O)(=O)O)C(O)(S(=O)(=O)O)C1N=CC=CC21 (stereo not drawn),50.3%
10,COc1c(/C(C)=N/N=c2sc(C(C)=O)nn2-c2ccc(Cl)cc2)c(Oc2ccccc2)c(OC)c2occc12,114% and 111%
11,O=[N+]([O-])c1ccccc1N(S(=O)(=O)c1ccccc1)S(=O)(=O)c1ccccc1,129% and 117%
12,CCOc1ccc2c(S(=O)(=O)O)cccc2c1[N+](=O)[O-],107% and 103%
13,CC1=C(/C=C/C(C)=C/C=C/C(C)=C/C(=O)O)C(C)(C)CCC1,108% and 93.2% and 145%
14,CCN(CC)C(=O)c1cccnc1,115%
15,COc1ccc(S(=O)(=O)N2CCOCC2)cc1NC(=O)c1[nH]c(C)c2c1CCCCC2=O,113% and 34.8%
16,CCC(=O)C(CC)c1cccc(OC)c1 (stereo not drawn),117%
17,Cn1cc(-c2cc3c(Nc4ccc(CC(=O)Nc5cc(C(C)(C)C)on5)cc4)ncnc3[nH]2)cn1,-36.6% (active) and -33.4% (active)

row,Structure (SMILES),growth
1,C[N+](C)(C)CN1C(=O)c2ccccc2C1=O,104%
2,O=[N+]([O-])c1ccc2nc3c4ccccc4c4ccccc4c3nc2c1,71.4%
3,COc1ccccc1/C=N\N=C(N/N=C/c1ccccc1OC)N/N=C/c1ccccc1OC,75.6% and 34.6%
4,CN(C)c1ccc(C(Cc2ccc3ccccc3n2)Cc2ccc3ccccc3n2)cc1,43.5%
5,CO/N=C/C=C\C(=O)N/C=C/C[C@H]1/C=C/[C@H](O)/C=C\C=C\c2cccc(O)c2C(=O)O1,15.2% and 14.3%
6,CCN(CC)CCCC(C)Nc1cnc(C(=O)Nc2cc(F)cc3cccnc23)cn1 (stereo not drawn),3.11% (active) and -50.9% (active)
7,O=[N+]([O-])c1ccc(N/N=C\c2cc(Br)ccc2O)nc1,22.9% and 43.4%
8,COc1ccc(NC(=S)Nc2ccccn2)cc1,110%
9,CN(C)c1ccc(/C=C(\C#N)c2ccccc2)cc1,-2% (active) and -7.08% (active)
10,CN(C)CCCN1c2ccccc2Sc2ccc(Cl)cc21,50.5% and 102% and 67.9%
11,O=S(=O)(Nc1ccccc1)C1CCCCC1,102% and 122%
12,CC1=C(/C=C/C(C)=C/C=C/C(C)=C/C(=O)Nc2ccc(O)cc2)C(C)(C)CCC1,38.6%
13,CCCCCCCCCCCCCCCCOc1ccc(C)cc1,111%
14,COc1cc(C(=O)N/N=C/c2ccc(N(C)C)cc2)cc(OC)c1OC,-25.7% (active)
15,CC1(c2ccc3ccccc3c2)CCC(=O)O1 (stereo not drawn),99.3%
16,CCCCOc1cc(C(=O)NCCN(CC)CC)c2ccccc2n1,89.6% and 93.1%
